Tg IFNy HTS = blocks Toxoplasma gondii growth in the presence of IFN-gamma. 69,000 tested, 3.8% active. AID 1259416. Toxoplasma gondii growth in IFN-gamma-treated host cells; active compounds read low. activity change, negative = inhibition, % (test concentration not listed); in the data active = activity change below about -70%, passing the limit was not always enough;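 also: host cells are HeLa cells infected with Toxoplasma gondii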
Of the large screens only hits and unclear results are named; the others gave an inactive call; ! = not active in a repeat. This excerpt belongs to a sample that is enriched for hits.

CNCCn1c(=O)c2cc(OC)c(OC)cc2c2cnc3cc4c(cc3c21)OCO4	Tg IFNy HTS -80
COc1cc(NC(=S)NC(=O)c2cccs2)ccc1NC(=O)C(C)C	none
CCN1c2cc(C)ccc2-n2cccc2C12CCN(C(=O)Nc1cccc(F)c1)CC2	Tg IFNy HTS -85
Cc1nccn1-c1ccccc1CNC(=O)C1CC(=O)N(CC(C)C)C1 (stereo not given)	none
CCOc1ccccc1C1c2[nH]c3ccccc3c2CCN1C(=O)c1cc(C2CC2)on1 (stereo not given)	none
CNCCCC1c2ccccc2C=Cc2ccccc21	Tg IFNy HTS -81!
COc1cccc(NC(=O)N2CCCC3(C2)Nc2cccnc2NC3=NC2CCCC2)c1 (stereo not given)	none
c1ccc(-n2nnnc2N2CCc3nnc(C4CCCO4)n3CC2)cc1 (stereo not given)	none
CC(C)(C)C(=O)N1CCN(C2c3ccccc3-c3ccccc32)CC1	Tg IFNy HTS -94.4
CN(C)CCCOc1cccc(C(=O)O)c1	none
O=C1OC(=O)C2C3CCC(O3)C12 (stereo not given)	Tg IFNy HTS -75
c1ccc(-c2nnc(-c3nc(NCc4ccco4)c4ccccc4n3)o2)cc1	none
O=C(NC1CCOCC1)c1ccc(-c2cc(-c3cn[nH]c3-c3ccccn3)ccn2)cc1	none
CCOC(=O)c1cccnc1N1Cc2cnc(-c3ccccc3)nc2C1	none
COC(=O)[C@@H]1C[C@@H](N(C)C)CN1C(=O)[C@@]12CC[C@@](C)(OC1=O)C2(C)C	none
O=C(c1cccc(-n2cnnc2)n1)N1CCc2[nH]nc(-c3ccccc3)c2C1	none
C=CCN1C(=O)COC2(CCN(Cc3cnn(C)c3)CC2)C1C (stereo not given)	Tg IFNy HTS -78
C[C@@H]1CN([C@H](C)CO)C(=O)CCCn2nncc2CO[C@H]1CN(C)C(=O)c1ccc(N2CCN(C)CC2)cc1	none
CC(=O)c1cc(C(=O)NCCc2nc(-c3cccnc3)n[nH]2)cs1	none
Cc1ccc(CN2CCC(c3nc4ccc(Nc5ccccc5)cn4n3)CC2)o1	none
Cc1oc(-c2ccc(C(=O)NCCc3ccccc3)cc2)nc1CN1CCN(c2ccccc2)CC1	none
Nc1ncn([C@@H]2O[C@H](CO)[C@@H](O)[C@H]2O)c(=O)n1	none
CN(C)CCOCC1CN(C(=O)c2cnccn2)Cc2ccnn2C1 (stereo not given)	none
O=C(C1CCC1)N1CC[C@H]2CN(Cc3ccccc3)S(=O)(=O)[C@@H]2CC1	none
Cc1nc(CC(=O)N2CCCC2c2nonc2C)cs1 (stereo not given)	none
O=C([C@H]1COC[C@@H]2CN(Cc3cccc(F)c3)C[C@@H]21)N1CCCCO1	none
Cc1ccc(CC(=O)N2CCCC3(CC(C(=O)NCc4cccnc4)=NO3)C2)cc1 (stereo not given)	none
Cc1ccc(S(=O)(=O)N2CCCC3(CCCCC3)C2)cc1	Tg IFNy HTS -98
CCOc1ccc(-c2nc(Cn3nnc(C(=O)Nc4c(C)cccc4C)c3C)c(C)o2)cc1	Tg IFNy HTS -94
CCN1C(=O)CCc2cc(NS(=O)(=O)c3ccc(C4CCCCC4)cc3)ccc21	Tg IFNy HTS -95
O=C(O)c1ccccc1O	none
COc1ccccc1-c1nc(CSc2nc3c(=O)[nH]cnc3n2-c2ccc(C)cc2)c(C)o1	none
COCCC1COC2(CCN(Cc3ccn[nH]3)CC2)C1 (stereo not given)	none
Cc1ccc(C)c(NC(=O)N2CCC3(CC2)Nc2cc(C)ccc2-n2cccc23)c1	none
CC1CC(C)(C)N2C(=O)C(=O)c3cc(OC(=O)c4ccccc4)cc1c32 (stereo not given)	Tg IFNy HTS -96
Cc1ccccc1NC(=O)c1nnn(Cc2nc(-c3ccccc3)oc2C)c1C	none
C[C@H](CO)N1C[C@H](C)[C@H](CN(C)CC2CCCCC2)OCc2cnnn2CCCC1=O	none
c1cc(-c2cnccn2)c2cccnc2c1	none
CCC(=O)c1cn(S(=O)(=O)c2ccc(C)cc2)c2ccccc12	Tg IFNy HTS -101
COc1cccc(-n2cnc3ccccc32)n1	Tg IFNy HTS -90
CN1CCC(Cc2noc(CCC(=O)c3ccccc3)n2)CC1	none
Cc1ccc(S(=O)(=O)CC(=O)Nc2cc(Cl)ccc2N2CCOCC2)cc1	none
O=C(Nc1ccccc1)c1cc2n(n1)CCCN(C(=O)c1cc3ncccn3n1)C2	none
Cc1ccc(-c2nc(CSc3nc4c(=O)[nH]cnc4n3-c3ccccc3)c(C)o2)cc1	Tg IFNy HTS -104
O=C(NCCc1csc(-c2cccc(F)c2)n1)C12CC3CC(CC(C3)C1)C2	none
Cc1ccc(C(NC(=O)CCc2c(C)nn(C)c2C)c2ccncc2)cc1 (stereo not given)	none
Cc1cccc(-c2ncc(CN3CCCC(c4nc(CC(C)C)no4)C3)cn2)c1 (stereo not given)	none
O=C(CCc1ccc2[nH]ccc2c1)NCCCN1CCCC1=O	none
C[C@@H]1CCCCO[C@H](CN(C)S(=O)(=O)c2ccc(Cl)cc2)[C@H](C)CN([C@@H](C)CO)C(=O)c2cc(NC(=O)Nc3ccc(C(F)(F)F)cc3)ccc2O1	none
Cc1ccc(CCC2=NS(=O)(=O)c3ccccc3N2)o1	none
Cc1nc(OCC(=O)Nc2ccc(Br)cc2)c2ccccc2n1	none
COCCNC(=O)C1(Cc2cccc(-c3ccccc3OC)c2)CCCO1 (stereo not given)	none
O=c1ccc2cc(S(=O)(=O)NCCN3CCc4ccccc4C3)ccc2[nH]1	none
Cc1ccccc1N1CC2(CCN(Cc3cncn3C)C2)CC1=O (stereo not given)	none
Cc1ccc(C2(O)CCN(C(=O)CCn3c(C)cccc3=O)CC2)nc1	none
O=C(COc1ccccc1)N1CCc2c([nH]c3ccccc23)C1c1ccc(F)cc1 (stereo not given)	none
CCCC1(CO)CCCN1C(=O)c1ccc2cc[nH]c2c1 (stereo not given)	none
O=C(Cc1ccccc1)N1CCC2(CC1)Nc1ccc(Cl)cc1-n1cccc12	none
CSc1ccc(NC(=O)N(C)C(C)c2nc(C)sc2C)cc1 (stereo not given)	none
OCC1(CCc2ccccc2)CCN(c2nccc3occc23)CC1	none
O=C(C1CCC1)N1CCC[C@@H]1Cn1nnc(-c2cccnc2)n1	none
O=C(CCN1CCN2CCCCC2C1)N1c2ccccc2Sc2ccc(Cl)cc21 (stereo not given)	none
C=CCn1c(=O)c(C(=O)NCc2cccnc2)c(O)c2ccccc21	none
COc1cc(C(=O)ON=C2C3CC4CC(C3)CC2C4)cc(OC)c1OC	Tg IFNy HTS -106
CC(c1cccc(-c2cccc(C(=O)c3nccn3C)c2)c1)N(C)C (stereo not given)	none
Cc1ccccc1CC1(CO)CCCN(c2nccc(N)n2)C1 (stereo not given)	none
CN1C(=O)CC(c2ccccc2)C12CCN(C(=O)C1CCOC1)CC2 (stereo not given)	none
O=C(NCC1CCCO1)c1csc(-c2ccc(N3CCCC3)nc2)n1 (stereo not given)	Tg IFNy HTS -113
O=C(NCCNC(=O)C1CC2(CCNCC2)CN1)c1ccc(F)cc1 (stereo not given)	none
O=C(O)[C@H]1C[C@H](C(=O)NCc2ccncc2)CN(CCC(F)(F)F)C1	none
COc1ccc(-n2c(-c3ccccc3)cnc2SCC(=O)Nc2cc(C)cc(C)c2)cc1	Tg IFNy HTS -98

Screens as filed in PubChem.
